# Compound activity (PubChem BioAssay)
# Insulin prom inh: TRM-6 insulin promoter activity inhibition; 0.9% of 130,000 active; TRM-6 cells (human fetal islet line), insulin promoter-eGFP reporter, imaging; reporter expression induced with tamoxifen; AID 1273; inhibition, % at 2 µM;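 active = inhibition above the mean plus 3 SD, with well images judged a real hit on visual review, cut at about 60% in these data, passing the limit was not always enough; inconclusive = inhibition over the cutoff but images rejected on review; inactive = inhibition not above the cutoff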
# Ins promoter up: MIN6 insulin promoter up-regulation | AID 1625 | 0.3% of 190,000 active | z-score at 5 µM | MIN6 insulin promoter-GFP reporter, high-content imaging; hits give high values;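 active = z-score above 3 at 5 µM with at least 500 cells counted in the well; inconclusive = wells under 500 cells, flagged as cytotoxic or low count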
# WT yeast gro inh: growth inhibition of WT yeast, mitochondrial fusion screen; 2.1% of 190,000 active; mitochondrial fusion phenotypic screen, WT strain; AID 1362; inhibition, % at 10 µM; in the data active = inhibition above about 58%; tested in S. cerevisiae
# Autophagy HCS: modulators of autophagy; MEF GFP-LC3 puncta imaging; test concentration mostly 10 µM; calls only at 10 µM (by protocol); 0.98% of 190,000 active;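 active = percentage of spot-positive cells more than 3 SD above its plate mean, without a fluorescence outlier flag or 80% toxicity; inconclusive = no clear call, values can overlap the other calls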
# L major viab: Leishmania major promastigote growth inhibition; Leishmania major promastigotes, resazurin fluorescence viability; inhibition, % at 10 µM; 9% of 200,000 active; AID 1063; in the data active = inhibition above about 50%;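 also: promastigotes grown with compound for 44 hours at 28 °C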
# Hits are given with their value; – = inactive; ? = inconclusive; · = not tested or not shown; + = active, no number. Most compounds without a hit are left out; they make up all but 11% or so of the library.
SMILES,Insulin prom inh,Ins promoter up,WT yeast gro inh,Autophagy HCS,L major viab
Cc1ccc(SCCNC(=O)/C=C/c2ccc([N+](=O)[O-])cc2)cc1,–,–,–,–,62
O=C(CN1C(=O)C(=O)N(C2CCCC2)C1=O)Nc1ccc(N2CCOCC2)cc1,–,–,–,–,–
Cc1ccc(NC(=O)CSC(N)=O)cc1Cl,–,–,–,–,–
CNC(=S)N1N=C(c2ccc(Br)cc2)CC1c1ccc(Br)cc1 (stereo not given),·,–,–,–,100.2
Cn1cc(CN2CCCC(CO)(Cc3ccccc3)C2)cn1 (stereo not given),–,–,–,–,76.8
CCOC(=O)Nc1ccc2c(c1)N(C(=O)CCN1CCN(C)CC1)c1ccccc1S2,–,–,–,–,–
COc1ccc(N(C(=O)C(C)C)S(=O)(=O)c2cccs2)cc1,–,–,–,–,80
Cc1cc(NC(=O)COc2c(C)cccc2C)no1,·,–,–,–,–
CCn1cc(CN2CCCC(C(=O)c3ccc(-c4ccccc4)cc3)C2)cn1 (stereo not given),·,–,–,–,85.7
CCOC(=O)C1=C(C)Nc2nnnn2C1c1ccc(OC)c(Br)c1 (stereo not given),·,–,–,·,91
CS(=O)(=O)N(CC(=O)N1CCCCC1)C1CCCCC1,·,–,–,–,–
CN1/C(=C\C(=O)COC(=O)CN2C(=O)C3CC=CCC3C2=O)C(C)(C)c2ccccc21 (stereo not given),–,–,–,–,–
CCCS(=O)(=O)N1CCC(C(=O)N2CCN(Cc3ccccc3)CC2)CC1,·,–,–,–,–
NCCCC[C@H]1CNC(=O)C(=O)N1CCc1cccc2ccccc12,·,–,·,·,·
O=C(CN1CCN(C(=O)c2ccco2)CC1)Nc1cccc([N+](=O)[O-])c1,–,·,–,–,–
CC1CCN(S(=O)(=O)c2ccc(NC(=O)CN3CCOCC3)cc2)CC1,–,–,–,–,–
C(=N\n1cnc2ccccc21)/c1cccnc1,–,·,–,–,–
CCOc1ccc(-n2c(C)cc(C(=O)CCl)c2C)cc1,·,–,–,+,100.4
Cc1ccc(C23CC4CC(CC(C(=O)N5CCN(C)CC5)(C4)C2)C3)cc1,·,–,·,·,·
CCCS(=O)(=O)N1CCN(CCCc2ccccc2)CC1,–,–,–,–,79
Fc1ccc(NC(=S)Nc2ccc(F)c(Cl)c2)cc1Cl,·,–,–,–,97
Cc1ccc(C(C)C)c(OCCCN(C)Cc2ccccc2)c1,–,–,–,–,96
COc1ccccc1CN(Cc1nc2ccccc2c(=O)[nH]1)C(=O)Nc1cccc(C)c1,–,·,–,–,86
CCC(=O)Nc1ccc(C(=O)NNC(=O)Cc2ccccc2)cc1,·,–,–,–,–
CCOc1ccc(N(C)S(=O)(=O)c2ccc(C)c(C(=O)OCC(=O)c3c[nH]c4ccccc34)c2)cc1,–,·,–,–,–
SMILES,Insulin prom inh,Ins promoter up,WT yeast gro inh,Autophagy HCS,L major viab
O=C(N/N=C/c1cccc(F)c1)c1cc(-c2ccco2)nc2ccccc12,–,–,60,–,–
Cc1cc(C)c(C(=O)O)c(CC(C)(C)C(=O)O)c1,·,3.14,·,·,·
Cc1nn(CC(=O)Nc2cc(S(=O)(=O)N(C)C)ccc2Cl)c(C)c1[N+](=O)[O-],–,–,–,–,72
Cc1ccc(S(=O)(=O)N(C)C)cc1NC(=O)CN1C(=O)NC2(CCCc3ccccc32)C1=O (stereo not given),–,–,–,–,72.2
COc1cccc(-c2cc(C(=O)Nc3cc(OC)c(OC)c(OC)c3)no2)c1,–,–,–,–,51
O=C(c1cc2ccccc2o1)N(C1CC1)C1(C(=O)Nc2ccccc2)CCCC1,·,·,72.1,–,–
Cc1ccc(/C=C2/NC(=O)N(c3ccccc3)C2=O)o1,–,–,–,–,–
NS(=O)(=O)c1ccc(N2N=C(c3ccc(Br)cc3)CC2c2ccc(F)cc2)cc1 (stereo not given),–,–,92,–,95
CCn1c2ccccc2c2cc(/C=N/NC(=O)c3cccc(C)c3)ccc21,·,–,73,–,–
O=S(=O)(Nc1ccccc1O)c1cccc2cccnc12,·,–,–,–,–
COc1cc(CN2CCC(C(=O)N3CCCC(C)C3)CC2)cc(Br)c1O (stereo not given),–,–,–,–,76
COc1cc(NC(=O)C2CCCCC2)c(OC)cc1NC(=O)c1ccco1,·,–,–,–,–
CCOC(=O)Cc1cc(=O)[nH]c(/N=C(\N)Nc2ccc(C)c(C)c2)n1,–,–,–,–,–
C(=C\c1nccc2c1[nH]c1ccccc12)/c1ccccc1,·,–,·,·,·
O=C(COC(=O)CCC(=O)c1cccs1)Nc1ccccc1[N+](=O)[O-],·,–,–,–,–
COCCNC(=S)Nc1ccccc1Cc1ccccc1,·,·,–,–,–
Cc1ccc(C(c2nnnn2C2CCCCC2)N2CCc3ccccc32)cc1 (stereo not given),–,–,–,–,53.3
COC(=O)c1nn(-c2ccc(Oc3ccccc3)cc2)c(=O)cc1O,·,–,–,–,–
O=C(COC(=O)CCc1nc2ccccc2n1-c1ccccc1)Nc1ccc(N2CCCCC2)cc1,·,–,–,–,–
CC(C)C(C(=O)O)N1CCS(=O)(=O)CC1 (stereo not given),–,–,–,–,–
CCn1c2ccccc2c2cc(/C=N/n3cn[nH]c3=S)ccc21,–,–,–,–,–
OC(CSc1ccc(F)cc1)CN1CCN(c2ccccc2)CC1 (stereo not given),–,–,–,–,68.3
O=C(Nc1cccc(S(=O)(=O)N2CCCCC2)c1)c1ccc2ccccc2n1,–,·,–,–,–
Cc1cc(C)n(CC(=O)O)c(=O)c1[N+](=O)[O-],·,–,–,–,–
Cc1sc2ncnc(SCc3ccc(C(=O)O)cc3)c2c1C,·,·,–,–,–
SMILES,Insulin prom inh,Ins promoter up,WT yeast gro inh,Autophagy HCS,L major viab
O=C(NC1CCCC1)c1cnn2c(C(F)(F)F)cc(-c3ccc4c(c3)OCO4)nc12,–,·,–,+,–
O=C(c1cnn2c(C(F)(F)F)cc(-c3ccc4c(c3)OCO4)nc12)N1CCCCC1,–,–,–,–,99
CNC(=S)N(Cc1cccs1)Cc1cc2cc(OC)c(OC)cc2[nH]c1=O,–,–,–,–,61.9
CN(C)c1ncc(S(=O)(=O)c2ccc(Cl)cc2)c(-c2ccc(Cl)cc2Cl)n1,–,–,66,–,–
Cc1cc(C(=O)CN2C(=O)NC3(CCCc4ccccc43)C2=O)c(C)n1Cc1ccco1 (stereo not given),–,–,–,–,–
N#Cc1c(NCCCO)nc(NCc2ccccc2)c2c1CCN(Cc1ccccc1)C2,·,–,–,–,59
CC(C)CC(N)C(=O)OCc1ccc([N+](=O)[O-])cc1 (stereo not given),·,–,·,·,·
COc1ccccc1OCc1ccc(C(=O)NCC2CCCO2)o1 (stereo not given),·,–,–,–,–
CS(=O)(=O)N(CC(=O)N1CCN(c2ccccc2F)CC1)C1CCCCC1,–,·,–,–,–
CC(=O)NC(CC(=O)OCC(=O)c1c(N)n(C)c(=O)n(C)c1=O)c1ccccc1 (stereo not given),·,–,–,–,–
CCNC(=O)COc1ccc(/C=N/NC(=O)c2cccnc2)cc1OC,–,–,–,–,–
FC(F)(F)c1ccc(NC(=S)NC2CCCCC2)cc1,–,–,–,–,–
COc1cccc(NC(=O)CSc2nc3ccccc3c(=O)n2Cc2cccs2)c1,–,·,–,+,–
Cc1noc(C)c1S(=O)(=O)N(CCc1ccccc1)Cc1ccccc1,·,–,70,–,–
Cc1ccc(NC(=O)N2CCN(C/C=C/c3ccccc3)CC2)cc1,·,–,–,–,–
COC(=O)c1ccc2c(c1)S(=O)(=O)NC(=NCc1ccco1)S2,·,–,–,–,95.8
